Out of some 310,000 compounds screened, about 17,000 (5.5%) were called active. About 11% were inconclusive and are not listed. This is one part of a sample in which actives are shown more often than they occur. Unmarked numbers belong to inactive results. Calls follow the shape of the dose curve; as a rule, active = well fitted inhibition curve with a large enough effect; inconclusive = small, poorly fitted or top-dose-only effect, or effect the other way; inactive = no such curve, though single readings can be large or run the other way.
% is scaled to controls: 0 for no effect and ±100 for the full control effect; potency is read from the fitted curve at half-maximal effect.

The target of the assay is Nuclear receptor ROR-gamma (Mus musculus) (UniProt P51450). The assay is described as follows: qHTS for inhibitors of ROR gamma transcriptional activity. Also: nearly all actives have a fitted effect of over 60% in size. The conditions noted are these: Drosophila S2 Gal4-RORgamma UAS-luciferase reporter, 20 h; series mostly up to 53.6 µM; activity change, negative = inhibition: at the top concentration. A digest of the protocol: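 Luminescence from a UAS-regulated Photinus luciferase reporter in stably transfected Drosophila Schneider cells is measured; decreased signal marks ROR gamma inhibition. Fusion expression is induced by 700 uM copper sulfate for 20 hr.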
Nuclear receptor ROR-gamma (Mus musculus), sequence (P51450 whole entry, looked up, the tested form may be a part): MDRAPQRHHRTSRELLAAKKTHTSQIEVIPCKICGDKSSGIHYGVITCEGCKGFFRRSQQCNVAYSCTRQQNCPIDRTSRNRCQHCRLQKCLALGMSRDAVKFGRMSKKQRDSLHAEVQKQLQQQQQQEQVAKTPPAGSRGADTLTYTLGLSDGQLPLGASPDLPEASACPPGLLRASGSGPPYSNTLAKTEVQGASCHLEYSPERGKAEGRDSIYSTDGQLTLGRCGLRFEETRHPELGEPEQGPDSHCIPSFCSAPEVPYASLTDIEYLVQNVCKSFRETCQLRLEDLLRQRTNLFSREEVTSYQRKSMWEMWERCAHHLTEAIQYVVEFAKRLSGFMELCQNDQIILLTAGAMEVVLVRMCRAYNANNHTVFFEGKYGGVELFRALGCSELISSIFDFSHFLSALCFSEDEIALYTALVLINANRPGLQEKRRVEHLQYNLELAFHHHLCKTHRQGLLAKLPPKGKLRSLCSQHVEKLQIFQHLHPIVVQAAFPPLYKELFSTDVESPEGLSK
In general terms: qHTS replaces the single test concentration by a dilution series.
Regarding `Cc1ccc(Nc2nc(N)nc(CSc3nnc(C)s3)n2)cc1`, the “activity change, negative = inhibition” value is 21.9%.
On to `COCCN1CCN(C(=O)c2cc(COc3ccc(F)cc3Cl)on2)CC1`, for which the “activity change, negative = inhibition” value was 4.15%.
Regarding `Cc1ccc(C(=O)NCCNC(=O)c2ccccc2)cc1`, the “activity change, negative = inhibition” value was -8.02%.
In the case of `COc1ccc(OC)c(CCNC(=O)CCn2ccc3cc(S(=O)(=O)N4CCCC4)ccc32)c1`, the “activity change, negative = inhibition” value was 15.1%.
`Cc1cccc(NC(=S)NCCN(C2CCCCC2)C2CCCC2)c1`: the Potency is 8.91 µM (active).
`CC1CC(C)CN(c2ccc(S(=O)(=O)N3CCOCC3)cc2)C1` (stereo not given): the “activity change, negative = inhibition” value was -4.93%.
Consider `C=C(C)COc1ccc(-c2nc(N)ncc2-c2ccccc2OC)c(O)c1`, for which the “activity change, negative = inhibition” value is 21.4%.
Still for that read-out and setting: next, `NC(=O)C1CCCN(CC(=O)N2CCN(c3ccccc3)CC2)C1` (stereo not given): 10%.
On to `Cc1nc2ccc(C(=O)N(C)CC3CCCN(CCc4ccc(Cl)cc4)C3)cc2[nH]1` (stereo not given), for which the “activity change, negative = inhibition” value was -7.12%.
With `O=C(Cc1nc2ccccc2[nH]c1=O)c1ccc(Cl)cc1`, the “activity change, negative = inhibition” value was 32.2%.
Same read-out and setting: for `CCOC(=O)C1=C(C)NC(=S)NC1c1cccs1` (stereo not given) the value was -23.4% [at 10 µM]; for `Cc1cc2oc(=O)cc(CN(C)Cc3ccc(OC(F)F)cc3)c2cc1Cl`, 146%.
As for `Cc1ccc(C(=O)Nc2ccc(NC(=O)c3cccs3)cc2)c(C)c1`, the “activity change, negative = inhibition” value was -39.8%.
For `CNC(=S)N/N=C/c1cn(Cc2ccc(C)cc2)c2ccccc12`, the “activity change, negative = inhibition” value was 31.1%.
As for `COc1ccc(-c2nnc3ccc(SCc4ccccc4)nn23)cc1`, the “activity change, negative = inhibition” value was 18.6%.
For the molecule `CCn1c(SCC(=O)Nc2ccc(C)cc2)nc2nc3c(cc2c1=O)CCCC3`, the Potency was 10 µM (active).
The same measure, in the same setting: for `COc1ccc(N2C(=O)C3C(C2=O)C(C(=O)c2ccccc2)N2CCCC32)cc1` (stereo not given) the value was 11.2 µM (active).
Same read-out and setting: next, `CCCOc1ccc(C(=O)C(CCC(CNCC)C(=O)c2ccc(OCCC)cc2)CNCC)cc1` (stereo not given): 15.8 µM (active).
For the molecule `COc1cccc(NC(=O)C2C(c3ccccc3)C2(Cl)Cl)c1` (stereo not given), the “activity change, negative = inhibition” value is 27.3%.
`COc1ccc(OCCC(=O)c2ccc(OC)cc2)cc1`: the “activity change, negative = inhibition” value is -24.6%.
As to `Cc1cc(NC(=O)Nc2ccc(Cl)cc2)n(-c2ccccc2)n1`, the “activity change, negative = inhibition” value is -13.5%.
`Nc1ccc(-c2sc(N)nc2-c2ccccc2)cc1`: the “activity change, negative = inhibition” value is -17.2%.
In the case of `CN(C)CCN(C(=O)C1CCCCC1)c1nc2cc3c(cc2s1)OCO3`, the “activity change, negative = inhibition” value was -15%.
Same read-out and setting: for `Cc1ccc(C(=O)O/N=C(\N)c2ccccn2)cc1Cl` the value was 35.7% [at 1.91 µM].
With `O=C(O)COc1ccc(-c2nccc(-c3cccs3)n2)cc1`, the Potency is 5.62 µM (active).
In the case of `CC(=C/c1ccccc1)/C=N/NC(=O)c1cc(C)oc1C`, the Potency was 7.08 µM (active).
As for `Cc1ccc(C2CCN(C(=S)Nc3cccc(Cl)c3)C2)cc1` (stereo not given), the Potency was 10 µM (active).
As for `CC(=O)N/C(=N/c1nc(C)cc(C)n1)Nc1ccc(F)cc1F`, the “activity change, negative = inhibition” value was -28.3%.
Regarding `CCCCN1C(=S)NC[C@@H]1C(C)CC` (stereo not given in full), the Potency was 3.55 µM (active).
For the molecule `COc1ccc(-n2nc(C(=O)NCC(=O)N3CCN(c4ccccc4OC)CC3)c3ccccc3c2=O)c(OC)c1`, the “activity change, negative = inhibition” value is -0.376%.
The same measure, in the same setting: for `COc1ccc(-c2nonc2NC(=O)c2oc3ccc(F)cc3c2C)cc1OC` the value was 0%; for `COc1cc(CN2CCC(n3nccc3NC(=O)CCCc3ccccc3)CC2)ccc1O`, 24.6%; for `Cn1cc(/C=C/c2nc3ccccc3c(=O)n2-c2cccc([N+](=O)[O-])c2)c2ccccc21`, 0.991% [at 10 µM].
Still for that read-out and setting: next, `CCOC(OCC)c1ccc(/C=C\c2nccc(N)n2)cc1`: -4.15%.
Regarding `Cc1cc(O)c(C2(O)C(=O)Nc3ccccc32)cc1C` (stereo not given), the “activity change, negative = inhibition” value was 19.9%.
On the same count and under the same terms, for `COc1ccc(Cl)cc1NS(=O)(=O)c1cccc(C(=O)NCC2CCCO2)c1` (stereo not given) the value was -22.2%; for `Cc1c(C(=O)NC2CCCCC2)oc2ccccc12`, 31.6%.
For `CCOc1ccc(C(C(=O)NC2CCCC2)N(C(=O)c2snc(C(N)=O)c2N)C2CCCC2)cc1` (stereo not given), the “activity change, negative = inhibition” value was 0.98%.
With `CCCCc1ccc(NC(=S)N2CCCC(CO)C2)cc1` (stereo not given), the Potency was 15.8 µM (active).
On to `CCSc1ncc(Cl)c(C(=O)Nc2cc(C)ccc2C)n1`, for which the “activity change, negative = inhibition” value is 13.3%.
As for `Cc1ccc(C(=O)CSc2ccccc2C(=O)O)cc1`, the Potency was 10 µM (active).
With `Cc1cccc(OCC(=O)NC(=S)Nc2ccccc2N2CCOCC2)c1`, the Potency was 11.2 µM (active).
As to `O=C(CC1CCCCC1)NCc1ccccc1`, the “activity change, negative = inhibition” value was -26.9%.
Same read-out and setting: next, `CCc1nc2ccccc2n(CCOCCOCCn2c(=O)c(CC)nc3ccccc32)c1=O`: -24.8%; `N#Cc1cc([N+](=O)[O-])ccc1NCC1CCCO1` (stereo not given): -1.01%.
Still for that read-out and setting: for `Cc1c(NC(=O)CSc2nnnn2-c2ccc(C(=O)O)cc2)c(=O)n(-c2ccccc2)n1C` the value was -0.926%; for `COc1ccc(CCN(C)C(=O)C23CC4CC(CC(Cl)(C4)C2)C3)cc1OC`, 12.2%.
`C/C(CC(C)C)=N\Oc1nc(C)cc(C)n1`: the Potency was 6.31 µM (active).
Regarding `Cc1cc(N=Nc2ccc3ccccc3c2)ccc1O`, the Potency is 11.2 µM (active).
Consider `S=c1[nH]ccn1-c1ccc(Cl)cc1`, for which the Potency is 3.55 µM (active).
Take `Cc1ccc2sc(N(CCN(C)C)C(=O)/C=C/c3cccs3)nc2c1C`: the “activity change, negative = inhibition” value is -30.6%.
Still for that read-out and setting: next, `N=c1oc2ccccc2cc1C(=O)NCc1ccccc1`: 3.1%.
Regarding `COc1ccccc1-c1cnn2c(N3CCOCC3)cc(C)nc12`, the “activity change, negative = inhibition” value is 1.17%.
Still for that read-out and setting: next, `O=C(NCCc1ccccc1Cl)C1CCC(=O)N(CCCc2ccccc2)C1` (stereo not given): 4.06%.
Same read-out and setting: next, `CCOc1cc(/C=C/c2nc3ccccc3c(=O)[nH]2)cc(Br)c1OC`: 28.2%; `CC(=O)NCC(=O)NC1CCCc2c1cnn2-c1ccccc1F` (stereo not given): 11.1%; `Cc1ccc(NC(=O)C2CC2c2ccccc2)cc1` (stereo not given): 44.6%.
Consider `COc1cc(C(=O)NCCOC(=O)c2cccc(N(C)C)c2)cc(OC)c1OC`, for which the “activity change, negative = inhibition” value is 0.0134%.
On the same count and under the same terms, next, `Cc1ccc(C(C(=O)NCC2CCCO2)N(C(=O)c2snc(C(N)=O)c2N)c2ccc(C(C)C)cc2)o1` (stereo not given): 40.4%; `CCN(CC)CC(=O)c1c[nH]c2ccc(OC)cc12`: -6.89%; `Cc1ccc(N(CC(=O)NCC2CCCO2)C(=O)CNS(=O)(=O)c2ccc(Cl)cc2)cc1` (stereo not given): 37.3%.
`CN(NS(=O)(=O)c1cccs1)c1ncc(C(F)(F)F)cc1Cl`: the Potency is 5.62 µM (active).
As for `COc1ccc(-c2cn3ccc(C)cc3n2)cc1`, the Potency was 3.16 µM (active).
Regarding `COc1ccc(C2(C)NC(=O)N(CC(=O)c3ccc4c(c3)OCO4)C2=O)cc1` (stereo not given), the “activity change, negative = inhibition” value is -4.65%.
On the same count and under the same terms, next, `COc1cccc(N(C(=O)CNC(=O)c2ccco2)C(C(=O)NC2CCCCC2)c2cccnc2)c1` (stereo not given): 1.27%.
Take `COc1ccc(C(O)(C2CCCCC2)C(CN2CCCC2)c2ccccc2)cc1` (stereo not given): the “activity change, negative = inhibition” value is -4.22%.
Turning to `O=C(CN1C(=O)S/C(=C\c2ccccc2F)C1=O)NCCCn1ccnc1`, the “activity change, negative = inhibition” value was -32.2%.
The same measure, in the same setting: for `Cc1ccc(-n2c(SCC(=O)N3c4ccccc4Sc4ccccc43)nnc2-c2ccncc2)cc1` the value was 7.55%; for `COc1ccc(C)cc1NC(=O)CN(C)S(=O)(=O)c1ccc2c(c1)n(C)c(=O)c(=O)n2C`, -2.02%.
Turning to `Cc1c(CC(=O)N2CCN(C(=O)C3COc4ccccc4O3)CC2)c(=O)oc2c(O)c(O)ccc12` (stereo not given), the “activity change, negative = inhibition” value is -17.5%.
Same read-out and setting: for `O=C(COC(=O)c1ccc(N2CCCC2=O)cc1)c1ccc(OC(F)F)cc1` the value was 44.5%.
Still for that read-out and setting: for `CCCc1ccc(OCC(O)CN2CCN(C(=O)OCC)CC2)cc1` (stereo not given) the value was 16.4%; for `O=C(NCc1ccncc1)C1CCCN(S(=O)(=O)c2ccc(Br)cc2)C1` (stereo not given), -0.316%; for `Cn1c(=O)c2c(nc(NCCNC(=O)c3ccco3)n2Cc2ccccc2F)n(C)c1=O`, 16.6%.
For the molecule `COC(=O)C1(O)CC(C(C)C)=NN1C(=O)c1ccc(Cl)cc1` (stereo not given), the Potency is 10 µM (active).
In the case of `O=C(Nc1n[nH]c(C(F)(F)F)n1)c1cccs1`, the “activity change, negative = inhibition” value was -2.77%.
Turning to `O=C(CSc1ccc(-c2ccco2)nn1)Nc1cccc(F)c1`, the “activity change, negative = inhibition” value is 27.3%.
Same read-out and setting: next, `Cc1ccc(SCc2c(C(=O)N/N=C/C3CC=CCC3)nnn2-c2nonc2N)cc1` (stereo not given): -43.2%; `CCC(=O)N1c2ccc(S(=O)(=O)NCc3ccco3)cc2CC1C` (stereo not given): 5.4%.
The same measure, in the same setting: next, `Cc1ccc(OCC(=O)Nc2ccc(C(=O)O)cc2NC(=O)COc2ccc(C)c(C)c2)cc1C`: 35%.
As to `CCOC(=O)c1ccc(N2C(=O)CC(N(C)Cc3ccccc3)C2=O)cc1` (stereo not given), the “activity change, negative = inhibition” value is -15.7%.
`COc1cccc(CNC(=O)Cc2csc(Nc3nc(=S)[nH]c4ccccc34)n2)c1`: the Potency is 6.31 µM (active).
As to `COc1cc(NC(=S)N2CCCC(C)C2)cc(OC)c1OC` (stereo not given), the “activity change, negative = inhibition” value was -41%.
Same read-out and setting: for `CCOc1ccc(CN2CCN(Cc3c[nH]c4ccccc34)CC2)cc1` the value was -8.28%; for `CCCCCCC(O)(CCN1CCCCC1)c1ccccc1` (stereo not given), -0.158%; for `COc1ccc(N2C(=O)CC(SC(C)C)C2=O)cc1` (stereo not given), 4.5%.
Still for that read-out and setting: for `Cc1ccc(S(=O)(=O)N(CCCN(C)C)Cc2ccc3c(c2)OCO3)cc1` the value was 0.598%; for `Cc1cccc(OC(C)C(=O)N2CCc3ccccc3C2)c1` (stereo not given), -19.3%.
Consider `O=C(O)C1CCCN1C1=NS(=O)(=O)c2ccccc21` (stereo not given), for which the “activity change, negative = inhibition” value was -12.2%.
Still for that read-out and setting: next, `C=CCOc1ccccc1NC(=O)CN1C(=O)CNC1=O`: -31.8%; `CC1CC(=O)N(CC(=O)Nc2cccc(Cl)c2)c2ccccc2S1(=O)=O` (stereo not given): -19.7%; `O=C(N/N=C/c1ccccn1)c1cccnc1`: -45.9%.
With `O=C(Cc1ccccc1)NC(=S)Nc1ccc(N2CCCCC2)cc1`, the Potency is 2.24 µM (active).
`COc1ccc(-c2nn(-c3ccccc3)cc2/C=N/Nc2ccccn2)cc1OC`: the Potency is 7.08 µM (active).
In the case of `Cc1cccc(CS(=O)(=O)c2ncc(Cl)c(C(=O)Nc3ccc(F)cc3)n2)c1`, the Potency is 6.31 µM (active).
Consider `CCOc1ccccc1NC(=O)CCc1nnc2ccc(NCc3ccco3)nn12`, for which the “activity change, negative = inhibition” value was 0.872%.
Consider `CN(C)C(=O)CCC(=O)N1CCCCC1C(=O)Nc1ccc(Oc2ccccc2F)cc1` (stereo not given), for which the “activity change, negative = inhibition” value is 21.8%.
Turning to `O=C(NNC(=S)NCc1ccccc1)c1ccc(OC(F)F)cc1`, the “activity change, negative = inhibition” value was -25.4%.
Still for that read-out and setting: next, `O=C(Nc1nnc(-c2ccc(F)cc2)s1)c1c(F)cccc1Cl`: -37.9%.
For `Cc1ccc2cc(C#N)c(NCCNC(=S)NCCCN3CCOCC3)nc2c1`, the “activity change, negative = inhibition” value is -78.1%.
Still for that read-out and setting: for `CCCc1cc(=O)oc2c(C)c(OC(C)C(=O)NCC(O)c3ccccc3)ccc12` (stereo not given) the value was 4.93%.
In the case of `CC(NCc1nc2ccccc2n1C)C12CC3CC(CC(C3)C1)C2` (stereo not given), the Potency is 5.01 µM (active).
Regarding `CCOc1ccc(C(O)Cc2nc3ccccc3n2C)cc1` (stereo not given), the “activity change, negative = inhibition” value is 11.9%.
Same read-out and setting: next, `CN(CC(=O)Nc1ccccc1F)CC(=O)Nc1ccccc1Br`: -44.8%; `COc1ccc(N2CCN(C(=O)Cn3cnc4sc(C)c(S(=O)(=O)N5CCOCC5)c4c3=O)CC2)cc1`: 6.53%.
